The text below walks through data of ChEMBL document CHEMBL3433997, “St. Jude Leishmania screening dataset” (2016).

Common to all, as to format: functional
The target of experiment [1] is Solute carrier family 2, facilitated glucose transporter member 1 (Homo sapiens) (UniProt P11166). Kind of experiment: ST_JUDE_LEISH: Cytotoxicity at 2uM final concentration against transgenic Leishmania Mexicana promastigotes LmGLUT1 that are glucose transport deficient and complemented with the human glucose transporter GLUT1. Activity is measured by DNA content using SYBR green in vitro.
Sequence of Solute carrier family 2, facilitated glucose transporter member 1 (Homo sapiens) (P11166 whole entry): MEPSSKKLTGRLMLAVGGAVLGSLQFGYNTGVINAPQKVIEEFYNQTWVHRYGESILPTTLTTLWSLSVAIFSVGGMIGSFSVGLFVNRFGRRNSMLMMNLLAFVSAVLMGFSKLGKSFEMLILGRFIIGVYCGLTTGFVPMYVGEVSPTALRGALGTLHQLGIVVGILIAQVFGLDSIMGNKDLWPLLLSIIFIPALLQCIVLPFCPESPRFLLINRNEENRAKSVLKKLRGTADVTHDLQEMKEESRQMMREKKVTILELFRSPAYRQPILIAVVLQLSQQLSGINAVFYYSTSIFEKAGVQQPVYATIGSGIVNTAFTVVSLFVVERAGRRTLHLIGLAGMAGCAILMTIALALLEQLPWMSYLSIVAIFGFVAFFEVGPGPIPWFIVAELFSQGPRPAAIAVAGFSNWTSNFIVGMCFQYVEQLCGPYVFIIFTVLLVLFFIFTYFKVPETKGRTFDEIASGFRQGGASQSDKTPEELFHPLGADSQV

The target of experiment [2] is Hexose transporter 1 (Plasmodium falciparum) (UniProt O97467). Kind of experiment: ST_JUDE_LEISH: Cytotoxicity at 2uM final concentration against transgenic Leishmania Mexicana promastigotes LmPfHT that are glucose transport deficient and complemented with the Plasmodium falciparum hexose transporter. Activity is measured by DNA content using SYBR green in vitro.
Experiment [3] has as its target Glucose transporter (Leishmania mexicana) (UniProt O61059). Nature of the experiment: ST_JUDE_LEISH: Cytotoxicity at 2uM final concentration against transgenic Leishmania Mexicana promastigotes LmGT2 that are glucose transport deficient and complemented with the L. Mexicana glucose transporter 2. Activity is measured by DNA content using SYBR green in vitro.

The term inhibition denotes the relative decrease from the control value, in per cent. Take `Cc1nc(-c2cccc(NC(C)C(=O)Nc3cc(C(F)(F)F)ccc3N3CCOCC3)c2)cs1` (stereo not drawn): the inhibition in experiment [1] came to 0.08%; in experiment [2], 0.47%; in experiment [3], 0.96%.

As for `CN(C)C(=O)c1ccc(CN(Cc2ccc(OC(C)(C)C)cc2)Cc2ccc3c(c2)OCCO3)cc1`, the inhibition in experiment [1] was determined as 0.59%; in experiment [2], 2.04%; in experiment [3] it was 0.26%.

In the case of `CN(C)C(CNC(=O)c1cc(-c2ccncc2)c(-c2cc3ccccc3[nH]2)o1)c1ccccc1` (stereo not drawn), the inhibition in experiment [1] turned out to be 3.53%; in experiment [2] it was 2.32%; in experiment [3] it was 2.06%.

Take `Cc1cc2c(cc1Cl)N(C(=O)Nc1cc(F)cc(-c3cncnc3)c1)CC2`: the inhibition came out at 9.04% in experiment [1], 5% in experiment [2] and 2.7% in experiment [3].

Consider `CCCCCCn1c(Sc2ccc(C#N)c([N+](=O)[O-])c2)nnc1-c1ccc(Cl)cc1`, for which the inhibition was determined as 5.74% in experiment [1], 7.85% in experiment [2] and 2.57% in experiment [3].

For `O=C(NCCCCN1CCC(O)(c2ccc3c(c2)OCO3)CC1)c1ccc(NC(=O)c2ccc(Cl)cc2)cc1`, the inhibition in experiment [1] is -1.5%; in experiment [2], 1.45%; in experiment [3], -1.6%.

With `CC(C)(CC1CCCCC1)NC(=O)[C@H](CC1CCCCC1)Nc1ccc(C#N)c2ccccc12`, the inhibition in experiment [1] is 1.82%; in experiment [2], 1.4%; in experiment [3], -1.9%.

Regarding `FC(F)(F)c1ccc2[nH]c(-c3ccc(-c4cccc(CNCCc5cccnc5)c4)s3)nc2c1`, the inhibition came to 3.04% in experiment [1], 2.04% in experiment [2] and 4.6% in experiment [3].

Regarding `CN(C)CCCNc1ncnc2c1[nH]c1ccc(F)cc12`, the inhibition in experiment [1] came to 7.06%; in experiment [2], 7.08%; in experiment [3] it was 7.71%.

Take `Cc1cccc2nc(-c3ccc(-c4ccc(NC(=O)Nc5ccc(Cl)cc5)cc4)s3)[nH]c12`: the results for the inhibition in experiment [1], in experiment [2] and in experiment [3] were 1.01%, 1.2% and 0.32%, respectively.

For the molecule `O=C(NCCN1CCCC1)c1cccc(-c2ccc(-c3nc4cc(F)ccc4[nH]3)s2)c1`, the inhibition in experiment [1] was found to be 2.21%; in experiment [2] it was 2.37%; in experiment [3], 3.1%.

In the case of `Cc1cccc(OCCCCON2C(=N)N=C(N)NC2(C)C)c1C`, the inhibition in experiment [1] turned out to be 0.1%; in experiment [2] it was 0.14%; in experiment [3], 1.69%.

For `COc1ccc(-n2nc(C)cc2C(=O)NCc2ccc(-c3c(C)noc3C)cc2)cc1`, the results for the inhibition in experiment [1], in experiment [2] and in experiment [3] were 2.56%, 2.4% and -0.58%, respectively.

Turning to `Cc1[nH]c(C)c(-c2ccc(CCc3ccc(F)cc3F)cc2)c(=O)c1Cl`, the inhibition was 0.89% in experiment [1], 1.94% in experiment [2] and -0.68% in experiment [3].

Consider `Cc1cccc2nc(-c3cccc(-c4ccc(NC(=O)c5cccc(C(N)=O)c5)cc4)c3)[nH]c12`, for which the values for the inhibition in experiment [1], in experiment [2] and in experiment [3] were 1.01%, 1.42% and 1.38%, respectively.

`CCOC(=O)CNC(=O)N(CCN(Cc1ccccc1)C(=O)NCC(=O)OCC)Cc1ccccc1`: the inhibition in experiment [1] worked out at 0.94%; in experiment [2], 2.07%; in experiment [3] it was 1.35%.

With `CC[C@]1(C)C[C@@H](NC(=O)NC(=O)c2ccc(OC)cc2)[C@]2(C)[C@H](C)CC[C@]3(CCC(=O)[C@H]32)[C@@H](C)[C@@H]1OC(=O)NC(=O)c1ccc(OC)cc1`, the inhibition worked out at 7.7% in experiment [1], 5.47% in experiment [2] and 7.04% in experiment [3].

With `COc1ccc(-c2cc(Nc3nc(-c4cccc(Cl)c4)nc4ccccc34)ccn2)cc1`, the inhibition in experiment [1] is 1.11%; in experiment [2], 0.61%; in experiment [3], -0.05%.

As for `Cc1cc(C(F)(F)F)nn1-c1ccc(NC(=O)c2ccco2)cc1`, the inhibition in experiment [1] was -2.06%; in experiment [2], -1.65%; in experiment [3], -1.05%.

In the case of `CNCCNCc1ccc(-c2cccc(-c3nc4cc(C(F)(F)F)ccc4[nH]3)c2)cc1`, the inhibition in experiment [1] came to 3.52%; in experiment [2] it was 0.66%; in experiment [3] it was 1.45%.

As to `COc1ccc(NC(=O)[C@H](Cc2ccccc2)Nc2cc(C)nc(NCCc3ccccc3OC)n2)cc1`, the values for the inhibition in experiment [1], in experiment [2] and in experiment [3] were -0.03%, -1.38% and -0.97%, respectively.

Regarding `COc1ccc2nccc([C@@H](O)CN3CCC(NC(=O)Cc4ccc(Br)c5ccccc45)CC3)c2c1`, the inhibition in experiment [1] was 3.72%; in experiment [2] it was 3.24%; in experiment [3], 1.16%.

Consider `NC12CC3CC(CC(C3)C1)C2`, for which the inhibition in experiment [1] turned out to be 5.47%; in experiment [2], 5.42%; in experiment [3], 4.45%.

For `O=C(Nc1ccccc1Cc1ccccc1)c1ccccc1C(F)(F)F`, the inhibition in experiment [1] was 6.25%; in experiment [2], 1.68%; in experiment [3], 2.61%.

With `C[C@@H]1CN(C(c2cccc(O)c2)c2cccc(C(=O)N(C)c3cccc(F)c3)c2)[C@@H](C)CN1C(c1cccc(O)c1)c1cccc(C(=O)N(C)c2cccc(F)c2)c1` (stereo partly drawn), the inhibition in experiment [1] came to 3.79%; in experiment [2], 2.73%; in experiment [3], 2.45%.

On to `Cc1cc(N[C@@H](CC(C)C)C(=O)Nc2ccccc2)nc(NCC2CCCCC2)n1`, for which the inhibition in experiment [1] was found to be 10.2%; in experiment [2] it was 9.8%; in experiment [3] it was 5.12%.

On to `Clc1ccc(CNc2ccnc(NCc3cccnc3N3CCCC3)n2)c(Cl)c1`, for which the inhibition in experiment [1] was 12.9%; in experiment [2], 7.88%; in experiment [3], 3.44%.

As to `CN1CCCC(CN2CCN(Cc3ccc(-c4ccc(-c5nc6ccccc6[nH]5)cc4)cc3)CC2)C1` (stereo not drawn), the inhibition in experiment [1] was 13%; in experiment [2], 15.9%; in experiment [3] it was 7.8%.

In the case of `O=C(NCCCCN1CCC(c2ccc3ccccc3c2O)CC1)c1ccc(-c2ccc(Cl)cc2)cc1`, the inhibition in experiment [1] worked out at 5.43%; in experiment [2], 3.32%; in experiment [3] it was 3.45%.

Consider `Cc1cccc2nc(-c3ccc(-c4ccc(CN5CCN(CCN6CCOCC6)CC5)cc4)cc3)[nH]c12`, for which the inhibition in experiment [1] was 6.69%; in experiment [2] it was 8.97%; in experiment [3], -1.08%.

On to `CC1CN(c2cnn(Cc3ccc(NC(=O)Nc4cccc(C(F)(F)F)c4)cc3)c(=O)c2Cl)CC(C)N1` (stereo not drawn), for which the results for the inhibition in experiment [1], in experiment [2] and in experiment [3] were 3.97%, 3.35% and -1.12%, respectively.
